Laboratory results: PubChem BioAssay (NCATS)
Records with an inconclusive call do not appear. Where a call stands in place of a potency, no number is given. The source made the active and inactive calls. Calls follow the shape of the dose curve; as a rule, active = well fitted curve in the direction sought with a large enough effect; inconclusive = small, poorly fitted or top-dose-only effect, or another doubt; inactive = no such curve, though single readings can be large; an effect the other way counts as inactive or inconclusive.

Legend:
[1] = tested on: Zika virus NS2B-NS3 protease; assay: Primary screen GU AMC qHTS for Zika virus inhibitors (AID 1347154); also: nearly all actives have a fitted effect of over 70% in size; also: potency is read from the fitted curve at half-maximal effect
In short: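 Unlinked Zika NS2B hydrophilic domain–NS3 protease complex at 25 nM in 10 mM Tris-HCl pH 8.0, 0.01% Tween 20, with an AMC peptide substrate. Fluorescence change (340/450 nm) over 15 min at room temperature, normalized to controls, fitted to 4-parameter Hill.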

[2] = target: Furin (Homo sapiens) (UniProt P09958); assay: Furin counterscreen qHTS for Zika virus inhibitors (AID 1347149); also: nearly all actives have a fitted effect of over 70% in size; also: potency is read from the fitted curve at half-maximal effect
Chain of Furin (Homo sapiens) (P09958 whole entry, looked up): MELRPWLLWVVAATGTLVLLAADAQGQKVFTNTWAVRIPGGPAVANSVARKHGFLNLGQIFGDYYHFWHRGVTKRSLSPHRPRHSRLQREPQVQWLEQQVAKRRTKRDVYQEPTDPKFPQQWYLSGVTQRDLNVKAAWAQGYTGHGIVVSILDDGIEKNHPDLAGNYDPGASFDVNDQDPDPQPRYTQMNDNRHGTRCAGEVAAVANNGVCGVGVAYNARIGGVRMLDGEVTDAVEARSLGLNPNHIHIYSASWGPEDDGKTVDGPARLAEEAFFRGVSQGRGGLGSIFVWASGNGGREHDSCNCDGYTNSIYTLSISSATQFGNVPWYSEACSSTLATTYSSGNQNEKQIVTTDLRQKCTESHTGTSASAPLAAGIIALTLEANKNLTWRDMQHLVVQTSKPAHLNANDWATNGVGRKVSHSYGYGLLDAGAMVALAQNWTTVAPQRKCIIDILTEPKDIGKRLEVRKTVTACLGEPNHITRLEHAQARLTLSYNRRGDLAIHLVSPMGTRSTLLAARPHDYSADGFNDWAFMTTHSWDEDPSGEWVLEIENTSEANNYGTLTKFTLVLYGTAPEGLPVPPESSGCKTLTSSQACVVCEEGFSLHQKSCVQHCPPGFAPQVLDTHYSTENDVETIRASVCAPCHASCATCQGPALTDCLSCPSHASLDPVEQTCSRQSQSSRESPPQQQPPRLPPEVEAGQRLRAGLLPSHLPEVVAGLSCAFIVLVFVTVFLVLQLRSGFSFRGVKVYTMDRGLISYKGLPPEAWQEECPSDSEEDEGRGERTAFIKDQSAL
In short: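 Counterscreen measures cleavage of 2 microM BOC-RVRR-AMC, below its ~15 microM Km, by 5 nM full-length human furin at pH 7.0 after a 15-min compound preincubation. Inhibition derives from the 15-min fluorescence increase at 37C.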

[3] = Confirmatory screen GU Rhodamine qHTS for Zika virus inhibitors qHTS (AID 1347157); also: potency is read from the fitted curve at half-maximal effect; nearly all actives have a fitted effect of over 70% in size
In short: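 Compounds, tested up to 114 microM, were incubated for 15 minutes with 25 nM unlinked NS2B-NS3 protease at pH 8.0. Cleavage of 1.5 microM Rhodamine110 substrate was then followed by fluorescence for 15 minutes.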

[4] = tested on: Zika virus NS2B-NS3 protease (unlinked complex); assay: Primary screen GU Rhodamine qHTS for Zika virus inhibitors: Unlinked NS2B-NS3 protease assay (AID 1347159); also: nearly all actives have a fitted effect of over 60% in size; also: potency is read from the fitted curve at half-maximal effect
In short: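 Percent inhibition came from the 15-min rise in Rhodamine110 fluorescence (1.5 microM substrate, ~15% conversion), normalized to no-inhibitor and no-enzyme wells and Hill-fitted. Unlinked protease, 25 nM, pH 8.0 Tris buffer; compounds up to 114 microM, 15-min preincubation.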

[5] = tested on: Zika virus NS2B-NS3 protease (linked construct); assay: Primary screen NINDS Rhodamine qHTS for Zika virus inhibitors (AID 1347160); also: nearly all actives have a fitted effect of over 55% in size; also: potency is read from the fitted curve at half-maximal effect
In short: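 Rhodamine110-peptide cleavage (1.5 µM substrate) by 25 nM linked NS2B-NS3 enzyme at pH 8.0 (Tris, Tween 20), after 15 min RT preincubation with compounds; 15-min fluorescence change normalized to controls and Hill-fitted.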

[6] = tested on: Zika virus NS2B-NS3 protease (linked); assay: 384 well plate NINDS AMC confirmatory qHTS for Zika virus inhibitors (AID 1347163); also: potency is read from the fitted curve at half-maximal effect; nearly all actives have a fitted effect of over 50% in size
In short: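 Enzyme (5, 30 or 60 nM final) first met test compounds for ~15 min. The AMC-tagged peptide Ac-VKTGKR-AMC followed at 30 microM. Fluorescence was then recorded at 25 min and scaled against no-enzyme and no-inhibitor wells.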

[7] = tested on: Zika virus NS2B-NS3 protease (linked construct); assay: 384 well plate NINDS Rhodamine confirmatory qHTS for Zika virus inhibitors (AID 1347164); also: potency is read from the fitted curve at half-maximal effect; nearly all actives have a fitted effect of over 65% in size
In short: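 Cleavage of Ac-LKRR-Rhodamine 110 (10 microM final) by linked protease (final 5, 30 or 60 nM) was followed as fluorescence at 485/538 nm after 25 min, room temperature, dark. Compounds preincubated ~15 min.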

[8] = Vero cells viability qHTS for Zika virus inhibitors (AID 1347167)
In short: (§1)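 qHTS titration; 24-48 h compound exposure, 37 degrees C/5% CO2; DMEM, 4% FBS; CellTiter Glo ATP luminescence.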

[9] = HepG2 cells viability qHTS for Zika virus inhibitors (AID 1347168); also: potency is read from the fitted curve at half-maximal effect
In short: as §1

[10] = qHTS of pediatric cancer cell lines to identify multiple opportunities for drug repurposing: Confirmatory screen for SK-N-SH cells (AID 1347129);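 also: potency is read from the fitted curve at half-maximal effect; cells exposed to compound for 48 h before viability read; nearly all actives have a fitted effect of over 60% in size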
In short: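 Viability after 48 h compound treatment at 37C, 500-1,000 cells/well, read as ATP luminescence with CellTiter-Glo. Primary screens used 11-point (MIPE, 0.78 nM-46 µM) or 8-point (NPC, 0.59 nM-46 µM) final concentrations; follow-up screens used 11-point dilutions.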

[11] = tested on: Zika virus NS2B-NS3 protease (linked construct); assay: Confirmatory screen NINDS AMC qHTS for Zika virus inhibitors (AID 1347152); also: potency is read from the fitted curve at half-maximal effect; nearly all actives have a fitted effect of over 70% in size
In short: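 Concentration-response confirmation used the NINDS linked protease (NS2B hydrophilic domain joined to NS3 protease domain), 1 nM, with a 15-min compound preincubation. Substrate, Nle-KRR-AMC at 10 microM, was read by UV fluorescence before and after 15 min.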

SMILES: COc1c(N2C[C@@H]3CCCN[C@H]3C2)c(F)cc2c(=O)c(C(=O)O)cn(C3CC3)c12
- Potency [1]: 30.4 µM (active)

SMILES: O=C(NCCCNc1nc(Nc2cccc(NC(=O)N3CCCC3)c2)ncc1I)c1cccs1
- Potency [1]: inactive

SMILES: O=C(O)C1(Cc2cccc(Nc3nccs3)n2)CCC(Oc2cccc(Cl)c2F)CC1 (stereo not given)
- Potency [2]: inactive
- Potency [3]: 6.98 µM (active)
- Potency [4]: 6.31 µM (active)
- Potency [5]: 4.47 µM (active)
- Potency [6]: 3.16 µM (active)
- Potency [7]: 14.1 µM (active)
- Potency [8]: inactive
- Potency [9]: inactive

SMILES: C1=CCOCc2cc(ccc2OCCN2CCCC2)Nc2nccc(n2)-c2cccc(c2)OCC1
- Potency [1]: inactive

SMILES: Cc1cc(Nc2ncnc3ccc(-c4ccc(CNCCS(C)(=O)=O)o4)cc23)ccc1Oc1ccn2ncnc2c1
- Potency [10]: 20.9 µM (active)
- Potency [5]: inactive

SMILES: COc1cc2ncn(-c3cc(OCc4ccccc4C(F)(F)F)c(C(N)=O)s3)c2cc1OC
- Potency [1]: inactive

SMILES: CN1c2cc(O)c(N=NC(N)=O)cc2CC1S(=O)(=O)O (stereo not given)
- Potency [1]: inactive

SMILES: Nc1ccn([C@@H]2CS[C@H](CO)O2)c(=O)n1
- Potency [1]: inactive

SMILES: C[C@@H]1CN(CC(=O)Nc2ccc3c(c2)Cc2cccc(-c4cc(=O)cc(N5CCOCC5)o4)c2S3)C[C@H](C)O1
- Potency [1]: inactive

SMILES: CN1CCN(c2ccc3nc(-c4c(N)c5c(F)cccc5[nH]c4=O)[nH]c3c2)CC1
- Potency [1]: inactive

SMILES: C[C@H]1C[C@@H]2[C@@H]([C@@H](O)C[C@@]3(C)[C@H]2CC[C@]3(O)C(=O)CO)[C@@]2(C)C=CC(=O)C=C12
- Potency [1]: inactive

SMILES: CN1CCC(CNc2ccc3ncc(-c4cccc(OC(F)(F)F)c4)n3n2)CC1
- Potency [2]: 21.5 µM (active)
- Potency [11]: 27.1 µM (active)
- Potency [1]: 24.1 µM (active)
- Potency [4]: inactive
- Potency [5]: inactive
- Potency [9]: 11.7 µM (active)
